# For some assays here: Results with a measured potency or affinity are listed apart. Some of the results follow. Records with an inconclusive call do not appear. Activity calls are given as the source filed them. Unless noted, no rule for the calls is given here.
# Key:
# [1] = A549 cell cytotoxicity, dose response, cytotoxicity control, plate reader, cherry-pick, antagonist series (AID 743412);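 also: 0% = neutral control wells and -100% = positive control wells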
# [2] = Ring1 de-repression measured by qPCR – cell-based, mouse ESC, RT-qPCR, cherry-pick, esBAF inhibitor project, confirmation (AID 743176;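 active = Ring1 gene expression raised more than 2-fold over untreated cells in both replicates at either tested dose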;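 also: Ring1 transcript normalised to actin housekeeping signal by TaqMan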); conditions: mouse ESC E14, Ring1 mRNA RT-qPCR fold change, stronger effect = higher value
# [3] = Bmi1 mRNA increase in mouse ESCs – cell-based, RT-qPCR, mouse ESC, single point, cherry-pick, confirmation (AID 743180;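 active = Bmi1 expression fold change above 6 at either tested concentration, seen in replicate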;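 also: higher fold means more Bmi1 de-repression and stronger esBAF inhibition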); conditions: mouse ESC E14, Bmi1 mRNA qPCR fold, stronger effect = higher value
# [4] = viability loss in A549 cells – cell-based, plate reader, single point, cherry-pick, cytotoxicity control (AID 743188); conditions: at 25 µM
# [5] = viability loss in HepG2 cells – cell-based, plate reader, single point, cherry-pick, cytotoxicity control (AID 743189; in the data active = activity change below about -50%); conditions: at 25 µM, stronger effect = lower value
# [6] = viability loss in HEK293 cells – cell-based, plate reader, single point, cherry-pick, cytotoxicity control (AID 743190; in the data active = activity change below about -38%, passing the limit was not always enough); conditions: at 25 µM
# [7] = Fgf4 repression measured by qPCR – cell-based, mouse ESC, RT-qPCR, cherry-pick, esBAF inhibitor project, confirmation (AID 743177;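 active = Fgf4 expression under 0.8 fold of control in both repeat measurements at one or both tested doses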;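 also: Fgf4 transcript normalised to actin in duplex TaqMan qPCR; cells exposed to compound for 24 h before lysis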); conditions: mouse ESC E14, Fgf4 mRNA qPCR fold change, stronger effect = lower value
SMILES,outcome [1],"fold change ([2]; Ring1 fold increase, at 7 µM)",fold change ([2]; at 33 µM),"fold change ([3]; Bmi1 de-repression, at 7 µM)",fold change ([3]; at 33 µM),cell viability change % (negative = cytotoxic) [4],"activity change, negative = inhibition [5]","activity change, negative = inhibition [6]","Fgf4 expression fold change ([7]; Fgf4 expression, at 7 µM)",Fgf4 expression fold change ([7]; at 33 µM)
O=C(CN1C(=O)c2ccccc2S1(=O)=O)Nc1ncc(Cl)cc1Cl,inactive,,,,,,,,,
COc1ccc(/C=N/OCc2ccccc2C#N)c(OC)c1,,1.08,0.981 (inactive),1.34,1.44 (inactive),-7.58% (inactive),-31.8% (inactive),-7.24% (inactive),,
COC(=O)/C(=C1\Oc2ccc(C(C)(C)C)cc2S1)C(F)(F)F,,1.4,1.09 (inactive),1.51,1.42 (inactive),-9.79% (inactive),-31.4% (inactive),0.258% (inactive),1.06,0.881 (inactive)
Cc1ccc(-c2cnn3c(N4CCOCC4)cc(C)nc23)cc1,inactive,,,,,,,,,
COc1ccc(-n2ncc3c(N4CCC(C)CC4)ncnc32)cc1,inactive,,,,,,,,,
Cc1cc(Cl)nc(NC(=O)Nc2cccc(Cl)c2)n1,,1.34,1.28 (inactive),1.61,1.24 (inactive),-1.39% (inactive),-22.4% (inactive),1.81% (inactive),0.987,1.08 (inactive)
COc1ccc(Nc2ncnc3sc(C)cc23)cc1,,1.32,1.33 (inactive),1.3,1.05 (inactive),-6.19% (inactive),-4.23% (inactive),-3.92% (inactive),1.18,1.26 (inactive)
CN(C)c1ccc(CSc2ccccc2)cc1,,1.14,1.08 (inactive),1.01,0.984 (inactive),5.13% (inactive),-22.2% (inactive),0.895% (inactive),,
O=C(O)c1cccc(-c2noc(-c3cccc(Cl)c3)n2)c1,inactive,,,,,,,,,
O=C(NN=Cc1ccc2c(c1)CCC2)c1ccccc1O,,1.13,1.24 (inactive),1.51,1.77 (inactive),-5.69% (inactive),-32.1% (inactive),0.295% (inactive),0.906,0.972 (inactive)
O=C(Nc1nc(-c2ccc(S(=O)(=O)N3CCOCC3)cc2)cs1)c1ccccc1,inactive,,,,,,,,,
COc1cc2ccccc2cc1C(=O)Nc1ccccc1C,,1.25,0.965 (inactive),1.37,1.49 (inactive),-15.3% (inactive),-26.3% (inactive),-24.6% (inactive),0.978,0.878 (inactive)
CCS(=O)(=O)n1nc(-c2ccc(OC)cc2)nc1SC,,1.25,1.01 (inactive),1.24,1.6 (inactive),-13.7% (inactive),-11.2% (inactive),-16.8% (inactive),0.938,1.05 (inactive)
O=C(Nc1cccnc1Cl)c1cc(-c2ccccc2O)on1,,1.22,1 (inactive),1.07,1.14 (inactive),-9.75% (inactive),-4.96% (inactive),-13.7% (inactive),1.2,1.05 (inactive)
COc1ccc(C(=O)Nc2ccc3ccccc3c2)cc1,inactive,,,,,,,,,
C/C(=C\C(=O)c1cccnc1)Nc1ccc(C)c(C)c1,,1.22,1.07 (inactive),1.46,1.59 (inactive),-3.61% (inactive),12.6% (inactive),-0.923% (inactive),1.06,0.903 (inactive)
CC(C)(C)NC(=O)Cn1nnc(-c2ccccc2Cl)n1,,1.18,1.12 (inactive),1.16,1.15 (inactive),-11.9% (inactive),-3.1% (inactive),-13.6% (inactive),0.977,0.933 (inactive)
